{"source": "PubChem BioAssay (NCI)", "note": "The panel holds about 83,000 compounds, 20% with a hit somewhere; the sample as a whole holds those more often.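 Compound tested at a single concentration for 48 hours in 96-well plates; a percent growth value below 10 was scored as active.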 Unmarked numbers belong to inactive results. Calls of active or inactive are those of the source."}
{"system": "HT29 colon", "test": "NCI-60 one-dose screen, 48 h (100 = growth as untreated, 0 = no growth, -100 = all killed)", "conditions": "10 µM unless noted", "procedure": "Growth inhibition of the HT29 human tumor cell line is measured as a screen for anti-cancer activity. Cells are grown in 96 well plates and exposed to the test compound for 48 hours. Compounds are tested at a single concentration, which is 10^-5 M for most compounds. The reported endpoint is percent growth (GI% or GIPRCNT), where numbers from 0 - 100% represent growth inhibition, and numbers from -100% - 0 represent cell death. For example, a value of 40 represents 60% growth inhibition. A value of 0 means no net growth occurred over the course of the experiment. A value of -40 indicates 40% of cells at the beginning of the experiment died by the end of the experiment. A value of -100 means all cells are dead at the end of the experiment.\nNCI-60 Human Tumor Cell Lines Screen was performed using the standard one-dose NCI protocol, which is described in more detail at https://dtp.cancer.gov/discovery_development/nci-60/default.htm.\nCompounds with GIPRCNT values below 10 were considered active. Activity score was based on GIPRCNT using the following formula: […]\nScore is 0 for GIPRCNT values of 100 or above, 50 for GIPRCNT values of 0, and 100 for GIPRCNT values of -100."}
{"compound": "CNC(=O)c1c(NC(=O)c2ccc(C(C)(C)C)cc2)sc2c(CN(C)C)c(O)ccc12", "growth": "0.0225% (active)"}
{"compound": "CC[C@]12C=CCN3CC[C@@]4(c5ccc(OC)cc5N(C)[C@H]4[C@@](O)(C(=O)OC)[C@@H]1OC(=O)CCCN1CCOCC1)[C@@H]32", "growth": "110%"}
{"compound": "CC(=O)c1c(Nc2ccc(F)c(F)c2F)[nH]c2c(F)cc(F)cc2c1=O", "growth": "3.62% (active)"}
{"compound": "CCOC(=O)C1CCN(c2ccc(N3C[C@@H](CNCc4ccc(C(=N)N)cc4)OC3=O)cc2)CC1", "growth": "105%"}
{"compound": "O=C(N/N=C/c1ccc(O)cc1O)c1ccc(Nc2ccnc(C(F)(F)F)c2)cc1", "growth": "58.6%"}
{"compound": "CCOC(=O)c1c(C)nc2ccccc2c1/C=C/c1ccc(OC)cc1", "growth": "73.5%"}
{"compound": "CCNC(=O)Oc1ccc(/C(=C(/C)Cc2ccc(OC)cc2)c2ccc(OCCN3CCCC3)cc2)cc1", "growth": "7.46% (active)"}
{"compound": "CCN(CC)c1ccc(/C=C\\c2cc(C)c3cc(C)ccc3n2)cc1", "growth": "-17.9% (active)"}
{"compound": "CC(C(=O)O)n1c(O)c(C=Nc2cccnc2)sc1=S", "note": "(stereo not given)", "growth": "111%"}
{"compound": "C/C(=N\\O)C(=O)NCCCCCC(=O)Nc1ccccc1", "growth": "104%"}
{"compound": "CC1(C)CCC(S(=O)(=O)c2ccc3c(c2)/C(=N\\O)c2cc(S(=O)(=O)N4CCN(c5ccc(F)cc5O)CC4)ccc2-3)CC1", "growth": "-88.7% (active)"}
{"compound": "Cn1cc(-c2nonc2-c2c[nH]c3ccccc23)c2ccccc21", "growth": "5.85% (active)"}
{"compound": "Cn1cc(/C=C2/C(=O)Nc3ccccc32)c2ccccc21", "growth": "95.4%"}
{"compound": "Cn1ncc2ccc(-c3nc(-c4ccccc4)[nH]c3-c3n[nH]c(=O)n3C3CC3)cc21", "growth": "87.1%"}
{"compound": "CO[C@H](C(=O)[C@@H](O)[C@@H](C)O)[C@@H]1Cc2cc3cc(O[C@H]4C[C@@H](O[C@H]5C[C@@H](O)[C@H](O)C(C)O5)[C@H](O)C(C)O4)c(C)c(O)c3c(O)c2C(=O)[C@H]1O[C@H]1C[C@@H](O[C@H]2C[C@@H](O[C@H]3C[C@@H](OC)[C@H](O)C(C)O3)[C@@H](O)C(C)O2)C(O)(O)C(C)O1", "note": "(stereo not given in full)", "growth": "-0.578% (active)"}
{"compound": "CCN(CC)CCOc1ccc(Nc2ncc3cc(-c4ccc(O)cc4)c(=O)n(C)c3n2)cc1", "growth": "14.8%"}
{"compound": "COC(=O)Cc1nc(C#N)c(N(C)C)o1", "growth": "106%"}
{"compound": "Cc1cc(C(=O)Nc2cc(Nc3ncccc3-c3ncnc4nc[nH]c34)ccc2F)cc(C(F)(F)F)c1", "growth": "20.8%"}
{"compound": "CC(/C=C1\\SC(=S)N(CC(=O)NC(Cc2c[nH]c3ccccc23)C(=O)O)C1=O)=C\\c1ccccc1", "note": "(stereo not given)", "growth": "110%"}
{"compound": "COc1ccc(C2=Nc3c/c(=C\\c4c(O)[nH]c5cc(Cl)ccc45)ccc3=N2)cc1", "growth": "39.8%"}
{"compound": "CCCNc1nc2ccccc2c2c(=O)c3cccc(Cl)c3sc12", "growth": "81.8%"}
{"compound": "N#CCC1=NC(c2cccs2)=Nc2ccccc2S1", "growth": "89.5%"}
{"compound": "CC/C=C1/C(=O)C=C[C@@H]1C/C=C\\CCCC(=O)OC", "growth": "24.8%"}
{"compound": "Cn1c(O)c(C(/C=C/c2ccccc2)=Nc2ccccc2N)c(=O)n(C)c1=O", "growth": "72.1%"}
{"compound": "COc1cc(N2C(=O)[C@H](c3ccccc3)C2c2ccc(SC)cc2)cc(OC)c1OC", "note": "(stereo not given in full)", "growth": "-9.59% (active)"}
{"compound": "CCCCNC1=C(OCC)C(=O)c2ccccc2C1=O", "growth": "123%"}
{"compound": "CC(C)CSc1oc(-c2ccccc2)nc1S(=O)(=O)c1ccccc1", "growth": "86.2%"}
{"compound": "Cc1[nH]c(/C=C/C(=O)c2ccc(C(F)(F)F)c(F)c2)c(C)c1C(=O)NCC(C)C", "growth": "102%"}
{"compound": "COc1cc2c(/C=C3\\C(=O)Nc4ccccc43)c(C(=O)O)[nH]c2cc1C", "growth": "89.8%"}
{"compound": "COc1ccc(-c2oc(=O)ccc2-c2cc(OC)c(OC)c(OC)c2)cc1O", "growth": "3.93% (active)"}
{"compound": "O=[N+]([O-])/C(=C\\c1ccco1)c1ccccc1Cl", "growth": "69.7%"}
{"compound": "Cc1cc(N2CCN(C)CC2)nc(NCc2cc(Nc3ccnc4cc(Cl)ccc34)ccc2F)n1", "growth": "-56.1% (active)"}
{"compound": "COc1ccc(-c2cc(C(=O)N3N=C(c4ccc(N)cc4)CC3c3ccccc3)c3ccccc3n2)cc1", "note": "(stereo not given)", "growth": "10.3%"}
{"compound": "COc1cc(-c2nc3occn3c2-c2ccnc(NCCCNS(=O)(=O)c3ccccc3)n2)ccc1F", "growth": "16.7%"}
{"compound": "COc1cccc(/C=C/C(=O)c2cc3c(N)c(C(=O)Nc4ccccc4C)sc3nc2C)c1", "growth": "-5.29% (active)"}
{"compound": "COc1ccc(NC(=O)c2sc3nc4c(cc3c2N)CCCC4)cc1", "growth": "0.414% (active)"}
{"compound": "N#Cc1c(NC(=O)c2cccs2)[n+]([O-])c2ccc(Cl)cc2[n+]1[O-]", "growth": "107%"}
{"compound": "CN1CCCc2cc(/C=C3/SC(=S)N(CCc4ccc(O)cc4)C3=O)ccc21", "growth": "86.3%"}
{"compound": "CNCc1cccc2c1OCCOCCN(C)C(=O)CN(C)S(=O)(=O)c1ccc(cc1)-c1cnc(N)c(n1)C(=O)N2", "growth": "11.6%"}
{"compound": "CSCCC(NC(=O)c1ccccc1)C(=O)N/N=C1\\S/C(=C/c2ccc(Cl)cc2)C(=O)N1C", "note": "(stereo not given)", "growth": "91.4%"}
